Compound in this experiment: Nc1nc2c(ncn2[C@@H]2O[C@H](COP(=O)(O)OP(=O)(O)OP(=O)(O)O)[C@@H](O)[C@H]2O)c(=O)[nH]1 [guanosine triphosphate]
Kind of experiment: NP40-soluble protein abundance relative to vehicle (solubility fold change) (ratio); higher = more soluble protein in presence of GTP. As to the method:
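Solubility proteome profiling in Jurkat crude lysate. Lysate was treated with Mg-GTP (0.1-10 mM) for 10 min at room temperature and 3 min at 37 °C, then solubilised with 0.8% NP40 and benzonase, followed by ultracentrifugation. Proteins were quantified by TMT10 LC-MS/MS; the value is the NP40-soluble abundance relative to the NP40-processed vehicle, from 3 independent experiments.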

± gives the standard deviation of the averaged measurements. About 5,400 targets were measured; listed, in parts, are those with the largest changes and a random draw of the rest.

Chain of UniProt Q9Y333 (Q9Y333 whole entry): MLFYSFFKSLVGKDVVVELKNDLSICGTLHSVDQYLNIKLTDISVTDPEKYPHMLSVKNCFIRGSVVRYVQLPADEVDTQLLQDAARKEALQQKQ
Chain of UniProt Q9HCD5 (Q9HCD5 whole entry): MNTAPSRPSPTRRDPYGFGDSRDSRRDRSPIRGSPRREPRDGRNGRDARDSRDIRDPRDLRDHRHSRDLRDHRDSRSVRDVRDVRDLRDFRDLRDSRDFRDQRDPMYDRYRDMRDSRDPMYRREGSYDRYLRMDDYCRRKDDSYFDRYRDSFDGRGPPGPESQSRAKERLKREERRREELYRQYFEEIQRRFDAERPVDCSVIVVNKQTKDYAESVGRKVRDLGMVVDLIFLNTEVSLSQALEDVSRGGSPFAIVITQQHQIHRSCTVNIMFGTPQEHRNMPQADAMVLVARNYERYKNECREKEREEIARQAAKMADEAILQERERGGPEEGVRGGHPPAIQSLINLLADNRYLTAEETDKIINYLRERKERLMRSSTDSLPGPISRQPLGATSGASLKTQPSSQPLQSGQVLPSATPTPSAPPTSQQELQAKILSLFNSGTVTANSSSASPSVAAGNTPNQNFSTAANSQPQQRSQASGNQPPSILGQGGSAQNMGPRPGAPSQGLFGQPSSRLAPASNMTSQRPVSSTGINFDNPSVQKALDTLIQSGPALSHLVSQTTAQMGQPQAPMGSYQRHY
Chain of UniProt Q9UBD5 (Q9UBD5 whole entry): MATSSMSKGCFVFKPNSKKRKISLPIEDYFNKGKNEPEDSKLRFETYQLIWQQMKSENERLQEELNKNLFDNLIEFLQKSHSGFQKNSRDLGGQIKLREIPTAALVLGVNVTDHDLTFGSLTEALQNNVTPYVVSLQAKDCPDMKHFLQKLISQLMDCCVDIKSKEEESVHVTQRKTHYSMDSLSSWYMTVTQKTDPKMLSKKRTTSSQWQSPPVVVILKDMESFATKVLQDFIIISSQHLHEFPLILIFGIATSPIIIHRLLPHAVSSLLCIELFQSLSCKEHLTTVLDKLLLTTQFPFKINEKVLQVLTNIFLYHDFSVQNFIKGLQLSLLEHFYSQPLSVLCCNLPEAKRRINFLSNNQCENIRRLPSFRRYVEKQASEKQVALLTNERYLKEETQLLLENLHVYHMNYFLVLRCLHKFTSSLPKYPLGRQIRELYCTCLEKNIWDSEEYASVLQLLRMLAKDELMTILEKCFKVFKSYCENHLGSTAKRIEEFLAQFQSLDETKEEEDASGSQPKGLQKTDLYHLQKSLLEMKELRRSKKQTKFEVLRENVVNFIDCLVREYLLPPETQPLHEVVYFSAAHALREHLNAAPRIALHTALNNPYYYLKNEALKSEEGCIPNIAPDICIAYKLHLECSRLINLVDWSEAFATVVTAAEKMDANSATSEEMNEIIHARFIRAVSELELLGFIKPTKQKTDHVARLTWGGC
Chain of UniProt Q9P287 (Q9P287 whole entry): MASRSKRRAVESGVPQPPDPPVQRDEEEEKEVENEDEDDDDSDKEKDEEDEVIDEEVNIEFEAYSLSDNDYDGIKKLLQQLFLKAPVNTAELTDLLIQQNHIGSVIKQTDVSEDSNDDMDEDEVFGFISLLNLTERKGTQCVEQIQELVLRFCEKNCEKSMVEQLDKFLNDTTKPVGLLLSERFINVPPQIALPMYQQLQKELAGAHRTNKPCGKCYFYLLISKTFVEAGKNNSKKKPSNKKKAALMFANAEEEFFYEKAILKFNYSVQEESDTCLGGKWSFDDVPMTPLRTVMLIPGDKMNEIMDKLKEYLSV

In the case of UniProt Q96MT7-2, the NP40-soluble protein abundance is 1.09 ± 0.063 (concentration: 0.1mM); 0.959 ± 0.033 (concentration: 0.5mM); 1 ± 0.093 (concentration: 1mM); 0.863 ± 0.12 (concentration: 2mM); 0.869 ± 0.04 (concentration: 4mM); 0.915 ± 0.14 (concentration: 6mM). Further, the NP40-soluble protein abundance runs as follows: (concentration: 8mM) 0.834 ± 0.052; (concentration: 10mM) 0.786 ± 0.082.
On to UniProt Q9P287|Q9P287-2, for which the NP40-soluble protein abundance is, setting by setting: (concentration: 0.1mM) 1.03 ± 0.026; (concentration: 0.5mM) 0.973 ± 0.032; (concentration: 1mM) 0.971 ± 0.066; (concentration: 2mM) 0.953 ± 0.059; (concentration: 4mM) 0.99 ± 0.083; (concentration: 6mM) 0.913 ± 0.069. Besides, the NP40-soluble protein abundance reads like this: (concentration: 8mM) 0.943 ± 0.058; (concentration: 10mM) 0.946 ± 0.075.
Regarding UniProt Q9UBD5|Q9UBD5-2, the NP40-soluble protein abundance is 0.981 ± 0.061 (concentration: 0.1mM); 1.06 ± 0.076 (concentration: 0.5mM); 0.957 ± 0.092 (concentration: 1mM); 1.04 ± 0.049 (concentration: 2mM); 0.998 ± 0.069 (concentration: 4mM); 1.04 ± 0.04 (concentration: 6mM). Also, the NP40-soluble protein abundance by setting is: (concentration: 8mM) 1.02 ± 0.1; (concentration: 10mM) 1.07 ± 0.018.
Consider NCOA5 (UniProt Q9HCD5), for which the NP40-soluble protein abundance is, setting by setting: (concentration: 0.1mM) 1.03 ± 0.053; (concentration: 0.5mM) 1 ± 0.028; (concentration: 1mM) 1.084 ± 0.0085; (concentration: 2mM) 1.22 ± 0.043; (concentration: 4mM) 1.58 ± 0.053; (concentration: 6mM) 1.81 ± 0.059. Also, the NP40-soluble protein abundance by setting is: (concentration: 8mM) 2.15 ± 0.18; (concentration: 10mM) 2.4 ± 0.19.
Regarding UniProt Q9Y333, the NP40-soluble protein abundance amounted to 0.946 ± 0.08 (concentration: 0.1mM); 0.98 ± 0.11 (concentration: 0.5mM); 0.973 ± 0.091 (concentration: 1mM); 0.939 ± 0.1 (concentration: 2mM); 0.887 ± 0.12 (concentration: 4mM); 0.989 ± 0.13 (concentration: 6mM). In addition, the NP40-soluble protein abundance (concentration: 8mM) is 0.962 ± 0.089 and the NP40-soluble protein abundance (concentration: 10mM) stood at 0.963 ± 0.059.

The values are drawn from the supplement of paper PMC6411743.
